The list is not random: actives were taken first. Their share in the collection is about 0.33%.
IL-2 act: qHTS of IL-2 Activators. actives 0.065% (n = 360,000). IL-2 activation reporter assay, cell-based qHTS; stimulated with anti-CD3/CD4/CD28 beads; in transgenic mouse T cells. activation, % (series mostly up to about 46 µM). AID 652025, 2013; in the data active = activation above about 50%; inconclusive = mostly about 30% to 49%; note: 0% is about no effect
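Unstimulated transgenic mouse T cells, 750 per well, received compound and, after 60 minutes, anti-CD3/anti-CD4 bead plus anti-CD28 stimulation. EGFP and DsRed were quantified after 18 hours.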
ASM inhibitor: Inhibitors of Secretory Acid Sphingomyelinase (S-ASM): qHTS. Sphingomyelin phosphodiesterase (Homo sapiens), P17405. placental ASM, HMU-PC fluorogenic substrate, 60 min. Potency, µM (highest dose often 57.5 µM), inactives show top-dose activity change, negative = inhibition, usual class: inhibitors. actives 0.006% (n = 340,000); note: potency is the fitted concentration of half-maximal effect
Target sequence (P17405 47-631 limits assumed): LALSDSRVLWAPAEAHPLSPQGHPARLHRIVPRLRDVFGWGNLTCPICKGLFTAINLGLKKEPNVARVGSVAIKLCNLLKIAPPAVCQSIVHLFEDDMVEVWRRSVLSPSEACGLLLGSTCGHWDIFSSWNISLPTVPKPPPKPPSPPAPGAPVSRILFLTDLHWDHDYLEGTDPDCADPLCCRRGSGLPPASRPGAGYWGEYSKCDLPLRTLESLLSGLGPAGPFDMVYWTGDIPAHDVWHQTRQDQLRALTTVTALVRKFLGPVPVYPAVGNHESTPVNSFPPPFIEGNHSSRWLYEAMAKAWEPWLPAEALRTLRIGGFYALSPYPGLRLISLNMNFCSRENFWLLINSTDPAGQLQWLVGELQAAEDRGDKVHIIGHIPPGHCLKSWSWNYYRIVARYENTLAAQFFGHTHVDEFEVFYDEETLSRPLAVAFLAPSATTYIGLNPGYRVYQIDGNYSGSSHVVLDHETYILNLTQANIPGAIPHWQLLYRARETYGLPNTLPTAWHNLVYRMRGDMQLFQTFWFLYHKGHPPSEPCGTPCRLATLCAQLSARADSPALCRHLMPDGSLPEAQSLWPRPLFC
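Steps: dispense placental human ASM, pin compound, wait 10 min at room temperature, add HMU-PC0 substrate at 9 uM final, incubate 60 min at 37 °C, add stop solution raising pH to 10, read fluorescence.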
PKM2 activator: qHTS Assay for Activators of Human Muscle isoform 2 Pyruvate Kinase; Pyruvate kinase PKM (Homo sapiens), P14618; purified PKM2, Kinase-Glo ATP luminescence, activation; response scale: 0% is enzyme alone, no compound; Potency, µM (series often up to 57.5 µM), for inactives: top-dose activation, usual class: activators; actives 0.34% (n = 260,000); AID 1631, 2009; note: potency is the fitted concentration of half-maximal effect; % is set by controls: 0 for no effect and ±100 for the full control effect; nearly all actives have a fitted effect of over 55% in size
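hPK-M2, >95% pure; 0.1 mM ADP / 0.5 mM PEP final; imidazole pH7.2 buffer w/ 7 mM MgCl2, 50 mM KCl; 1 h RT; Kinase-Glo lum. Intermediate enzyme activity for dual inhibitor/activator qHTS.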
* = called active by the depositor; [ ] = remark or other dose. Unless noted, calls come from the whole dose curve; as a rule, active = well fitted curve in the direction sought with a large enough effect; inconclusive = small, poorly fitted or top-dose-only effect, or another doubt; inactive = no such curve, though single readings can be large; an effect the other way counts as inactive or inconclusive.

Cc1ccnc(Sc2ccc([N+](=O)[O-])cn2)n1 was read as IL-2 act 0.3, ASM inhibitor 1.9% and PKM2 activator 0.6%.
Screening COc1ccc2c(CC(=O)N3CCN(S(=O)(=O)c4cccs4)CC3)coc2c1 returned IL-2 act -1.8, ASM inhibitor 2.7% and PKM2 activator 22.4µM*.
CC(C)CCNc1ncnc2c1nnn2Cc1ccccc1 was read as IL-2 act -0.6, ASM inhibitor 1.0% and PKM2 activator 0.4%.
`Cc1cc(C)c2nc(SCC(=O)Nc3cc(C)on3)c(C)cc2c1` gave IL-2 act -0.2 and ASM inhibitor 2.4%.
Screening COC(=O)c1c(N2C(=O)CC(Sc3ccccc3C(=O)O)C2=O)sc2c1CCCC2 (centres undefined) returned IL-2 act -2.3, ASM inhibitor 3.9% and PKM2 activator 7.94µM*.
For O=C(COc1ccc(-c2nnco2)cc1)N1CCN(S(=O)(=O)c2ccc3ccccc3c2)CC1 the results were IL-2 act 0.4, ASM inhibitor 1.7% and PKM2 activator 7.08µM*.
`O=C(NCc1cccc(Cl)c1)N1CCN(S(=O)(=O)c2ccccc2F)CC1` gave IL-2 act -2.6, ASM inhibitor 1.6% and PKM2 activator 14.1µM*.
Cc1ccc(-c2csc(Nc3ccc(S(N)(=O)=O)cc3)n2)o1 was read as IL-2 act -2.0, ASM inhibitor -17.8% and PKM2 activator 10µM*.
For CSc1cccc(NS(=O)(=O)c2ccc(-c3coc(C)n3)cc2)c1 the results were IL-2 act -1.3 and ASM inhibitor -6.8%.
Screening O=C(CCl)N1CCN(S(=O)(=O)c2ccc3ccccc3c2)CC1 returned IL-2 act -0.3, ASM inhibitor -2.5% and PKM2 activator 12.6µM*.
`COc1ccccc1NS(=O)(=O)c1cccc(NC(=O)c2[nH]c(C)c(C(C)=O)c2C)c1` gave IL-2 act -1.0, ASM inhibitor inconclusive and PKM2 activator 12.6µM*.
For COc1ccc(CNC(=O)N2CCN(S(=O)(=O)c3ccccc3F)CC2)cc1 the results were IL-2 act -3.7 and ASM inhibitor -0.2%.
`CN(CC(=O)Nc1c(Cl)cccc1Cl)C(=O)CNC(=O)c1ccc2ccccc2c1` gave IL-2 act -4.5 and ASM inhibitor -1.9%.
C[N+](C)(C)CC/C=C1/c2ccccc2CSc2ccccc21 was read as IL-2 act 1.0, ASM inhibitor 0.3% and PKM2 activator -2.0%.
COc1ccc(-n2nnnc2SCC(=O)N2CCOCC2)cc1 was read as IL-2 act -0.5, ASM inhibitor 8.8% and PKM2 activator -0.4%.
Screening CSCC[C@H](NC(=O)COc1cc2c(c3oc(=O)c(C)c(C)c13)CCC(C)(C)O2)C(=O)O returned IL-2 act 0.4 and ASM inhibitor 54.2%.
For CCC(C)c1ccc(S(=O)(=O)N2CCN(C(=O)COc3ccc4c(C)cc(=O)oc4c3)CC2)cc1 (centres undefined) the results were IL-2 act 0.5, ASM inhibitor -8.9% and PKM2 activator 1.0%.
For Cc1cc(C)c(OCC(=O)OCC(=O)NC2CCC(C)CC2)c(C)c1 (centres undefined) the results were IL-2 act 0.0 and ASM inhibitor -2.7%.
`Cc1ccc(-c2nn(-c3ccccc3)cc2CN(Cc2ccccc2)C(=O)c2ccco2)o1` gave IL-2 act -3.0, ASM inhibitor -6.4% and PKM2 activator 25.1µM*.
For CCOc1cc(/C=C2/SC(=O)N(CC(=O)N3CCc4ccccc4C3)C2=O)ccc1OCC(=O)O the results were IL-2 act -0.3, ASM inhibitor 14.4% and PKM2 activator inconclusive.
Screening COCOc1ccc(-c2ncc(OC)nc2NC(=O)c2cc(C)oc2C)cc1 returned IL-2 act 1.8.
`Cc1ccc(S(=O)(=O)N2CCN(C(=O)CCn3nc(C)c(C)c3C)CC2)cc1` gave IL-2 act 6.6, ASM inhibitor -2.7% and PKM2 activator 14.1µM*.
For CN(C)C(=O)N1CCN(S(=O)(=O)c2ccc3ccccc3c2)CC1 the results were IL-2 act -2.9, ASM inhibitor 3.4% and PKM2 activator inconclusive.
Screening O=S(=O)(NCCO)c1ccc2c(c1)Cc1cc(S(=O)(=O)NCCO)ccc1-2 returned IL-2 act -2.4 and ASM inhibitor 2.4%.
For CCOC(=O)N1CCN(C(=O)c2cc3c(-c4cccc(OC)c4)nn(C)c3s2)CC1 the results were IL-2 act -0.4 and ASM inhibitor -2.3%.
O=C(COC(=O)C1(c2ccc(F)cc2)CCCC1)N1CCOCC1 was read as IL-2 act -0.3, ASM inhibitor 4.0% and PKM2 activator -5.1%.
Screening CCOc1cc(-c2nnn(CC(=O)N3CCCCC3)n2)ccc1OC returned IL-2 act 0.0, ASM inhibitor -1.4% and PKM2 activator -0.2%.
`Cc1nn(CCC(=O)N2CCN(S(=O)(=O)c3ccc(Cl)cc3)CC2)c(C)c1C` gave IL-2 act 0.1, ASM inhibitor -3.3%[11.5 µM] and PKM2 activator 22.4µM*.
Screening CC(C)(C)C(=O)CC1(O)C(=O)N(Cc2ccc(Cl)cc2)c2ccccc21 (centres undefined) returned IL-2 act -1.8, ASM inhibitor -2.8% and PKM2 activator -0.2%.
For O=S(=O)(Nc1nc2ccccc2nc1NCc1ccco1)c1ccccc1 the results were IL-2 act -0.1, ASM inhibitor 10.5% and PKM2 activator 5.6%.
`Cc1ccc(/C=c2/sc3n(c2=O)CCCN=3)o1` gave IL-2 act 1.5, ASM inhibitor 4.6% and PKM2 activator 12.2%.
`Cc1ccc(S(=O)(=O)N2CCN(C(=O)CC(C)C)CC2)cc1` gave IL-2 act -1.0, ASM inhibitor 4.7% and PKM2 activator -8.6%.
For O=C(CCCc1nc2ccccc2s1)N1CCN(S(=O)(=O)c2cccs2)CC1 the results were IL-2 act 0.5, ASM inhibitor -1.4% and PKM2 activator 4.47µM*.
COc1ccc(S(=O)(=O)N2CCCN(S(=O)(=O)c3ccc(OC)cc3C)CC2)c(C)c1 was read as IL-2 act -2.0, ASM inhibitor -4.6% and PKM2 activator 8.91µM*.
Screening O=C(COC(=O)c1cccc(F)c1)NC(=O)NC1CCCC1 returned IL-2 act 2.2 and ASM inhibitor 3.0%.
Cc1cc(N2CCN(S(=O)(=O)c3ccc(Br)cc3)CC2)n2ncnc2n1 was read as IL-2 act -0.2, ASM inhibitor 1.9% and PKM2 activator 3.5%.
Cc1cc(C)n2nc(C(=O)N/N=C/c3ccccc3C)nc2n1 was read as IL-2 act 0.9, ASM inhibitor -2.1% and PKM2 activator 2.0%.
Cc1ccccc1CCN(C(=O)Cn1nnc2ccccc21)C(C(=O)NC(C)(C)C)c1ccsc1 (centres undefined) was read as IL-2 act 0.7, ASM inhibitor -1.6% and PKM2 activator 1.4%.
`O=C(C[C@@H]1C[C@H]2c3cc(NC(=O)NC4CCCCC4)ccc3O[C@H]2[C@H](CO)O1)NC1CCCCC1` gave IL-2 act -1.3.
Cc1ccc(S(=O)(=O)CC(=O)c2ccc(C)c([N+](=O)[O-])c2)cc1 was read as IL-2 act 1.8, ASM inhibitor -0.6% and PKM2 activator 2.5%.
For CCc1nnc(NC(=O)CSc2nc(C)c3c(c2C#N)CCCC3)s1 the results were IL-2 act -2.1, ASM inhibitor 34.2% and PKM2 activator 10µM*.
